Experiments:
Assay in all cases: protein-binding microarray (PBM); PBM: ~300 nM protein, 6 mM HEPES pH 7.8, 80 mM KCl, 0.5 mM EDTA, 0.5 mM EGTA, 6% glycerol, 35 ng/ul poly-dIdC, 1% milk, 1 h, room temperature; Ap Aiptasia and Nv Nematostella (sea anemones) / Co Capsaspora / Aq Amphimedon (sponge) / Dm Drosophila / Hu human; RHD is the Rel homology domain; high values mean tight binding
Details in all cases: dsDNA, one strand shown
GST-Ap-NF-kB RHD = target: T1, GST-Ap-NF-kB RHD (Exaiptasia pallida (Aiptasia), UniProt A0A913YAJ5 2-422)
T1 sequence: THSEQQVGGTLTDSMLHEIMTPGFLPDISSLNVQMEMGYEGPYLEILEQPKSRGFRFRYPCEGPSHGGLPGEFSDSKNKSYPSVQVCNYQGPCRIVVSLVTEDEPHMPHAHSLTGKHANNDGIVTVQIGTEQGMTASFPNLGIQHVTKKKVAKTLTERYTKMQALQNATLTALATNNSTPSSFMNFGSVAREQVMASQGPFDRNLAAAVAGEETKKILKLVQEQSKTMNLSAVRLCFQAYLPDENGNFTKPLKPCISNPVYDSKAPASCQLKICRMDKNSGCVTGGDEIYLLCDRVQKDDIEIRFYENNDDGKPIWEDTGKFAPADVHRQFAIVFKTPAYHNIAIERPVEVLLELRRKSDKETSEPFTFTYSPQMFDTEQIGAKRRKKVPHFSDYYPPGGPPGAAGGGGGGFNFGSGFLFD

[1] = target: T2, GST-Nv-NF-kB (Cys allele) (Nematostella vectensis, UniProt E5G601 2-411)
T2 sequence: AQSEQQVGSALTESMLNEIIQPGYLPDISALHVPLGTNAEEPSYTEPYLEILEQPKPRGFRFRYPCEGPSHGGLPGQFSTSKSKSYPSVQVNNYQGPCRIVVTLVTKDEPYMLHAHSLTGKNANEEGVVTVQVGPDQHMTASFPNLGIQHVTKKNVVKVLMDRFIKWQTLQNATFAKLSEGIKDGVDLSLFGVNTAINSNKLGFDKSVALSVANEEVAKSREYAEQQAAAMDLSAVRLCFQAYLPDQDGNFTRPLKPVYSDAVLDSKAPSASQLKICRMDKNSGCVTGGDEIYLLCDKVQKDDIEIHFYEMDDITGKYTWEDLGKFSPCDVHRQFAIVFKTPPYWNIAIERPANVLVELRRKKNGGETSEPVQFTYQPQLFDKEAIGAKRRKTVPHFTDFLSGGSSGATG

GST-Co-NF-kB = target: T3, GST-Co-NF-kB (Capsaspora owczarzaki, UniProt F1ARL5 200-546)
T3 sequence: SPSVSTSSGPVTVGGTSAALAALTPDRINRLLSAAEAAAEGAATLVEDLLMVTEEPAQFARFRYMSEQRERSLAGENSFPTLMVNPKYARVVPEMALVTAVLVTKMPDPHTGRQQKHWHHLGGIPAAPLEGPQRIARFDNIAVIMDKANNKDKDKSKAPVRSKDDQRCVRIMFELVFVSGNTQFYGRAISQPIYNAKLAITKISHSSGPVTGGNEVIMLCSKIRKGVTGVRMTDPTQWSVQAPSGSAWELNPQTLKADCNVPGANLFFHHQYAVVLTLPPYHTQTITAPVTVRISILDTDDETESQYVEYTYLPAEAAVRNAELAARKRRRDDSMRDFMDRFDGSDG

GST-Dm-Relish = target: T4, GST-Dm-Relish (Drosophila melanogaster, UniProt Q94527 99-473)
T4 sequence: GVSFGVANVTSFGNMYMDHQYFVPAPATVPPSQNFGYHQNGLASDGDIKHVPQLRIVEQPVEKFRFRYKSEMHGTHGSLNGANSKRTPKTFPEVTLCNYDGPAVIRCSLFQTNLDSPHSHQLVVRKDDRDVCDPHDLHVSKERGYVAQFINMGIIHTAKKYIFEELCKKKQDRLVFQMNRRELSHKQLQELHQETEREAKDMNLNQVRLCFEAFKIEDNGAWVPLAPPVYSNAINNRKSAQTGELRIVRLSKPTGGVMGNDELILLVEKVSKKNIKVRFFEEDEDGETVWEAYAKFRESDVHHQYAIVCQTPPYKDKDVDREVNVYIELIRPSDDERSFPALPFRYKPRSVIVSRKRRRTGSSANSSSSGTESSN

GST-Aq-NF-kB = target: T5, GST-Aq-NF-kB (Amphimedon queenslandica, UniProt A9Y5G7 2-389)
T5 sequence: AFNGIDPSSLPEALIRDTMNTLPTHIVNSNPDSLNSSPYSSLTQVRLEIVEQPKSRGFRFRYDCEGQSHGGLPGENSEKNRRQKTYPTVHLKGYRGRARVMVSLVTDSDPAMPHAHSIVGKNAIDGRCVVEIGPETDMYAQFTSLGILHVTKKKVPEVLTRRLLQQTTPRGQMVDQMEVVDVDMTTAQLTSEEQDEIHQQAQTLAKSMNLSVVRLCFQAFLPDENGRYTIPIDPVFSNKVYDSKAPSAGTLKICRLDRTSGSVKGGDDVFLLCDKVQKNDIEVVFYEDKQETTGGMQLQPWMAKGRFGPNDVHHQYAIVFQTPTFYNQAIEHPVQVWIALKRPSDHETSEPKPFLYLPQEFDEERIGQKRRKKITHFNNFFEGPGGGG

Row | Sequence | binding signal (GST-Ap-NF-kB RHD) | binding signal [1] | binding signal (GST-Co-NF-kB) | binding signal (GST-Dm-Relish) | binding signal (GST-Aq-NF-kB)
1 | CCGATTAACATCAACATCCCCCCTGATGTTAATCGGGTCTTGATTCGCTTGACGCTGCTG | 5.64 z-score | 5.25 z-score | 5.48 z-score | 5.72 z-score | 5.23 z-score
2 | CCGATTAACATCAACTCCCCCCATGATGTTAATCGGGTCTTGATTCGCTTGACGCTGCTG | 5.39 z-score | 4.1 z-score | 6.49 z-score | 4.31 z-score | 4.72 z-score
3 | CCGATTAACATCAGAATATCCCATGATGTTAATCGGGTCTTGATTCGCTTGACGCTGCTG | 2.05 z-score | 1.17 z-score | 1.46 z-score | 1.8 z-score | 1.86 z-score
4 | CCGATTAACATCACCCGATTCCCTGATGTTAATCGGGTCTTGATTCGCTTGACGCTGCTG | 2.55 z-score | 2.62 z-score | 2.5 z-score | 1.62 z-score | 2.54 z-score
5 | CCGATTAACATCACGGGACCCCCTGATGTTAATCGGGTCTTGATTCGCTTGACGCTGCTG | 6.47 z-score | 3.01 z-score | 1.75 z-score | 6.84 z-score | 3.7 z-score
6 | CCGATTAACATCAGGGGATGACCTGATGTTAATCGGGTCTTGATTCGCTTGACGCTGCTG | 3.72 z-score | 4.14 z-score | 1.93 z-score | 6.67 z-score | 6.55 z-score
7 | CCGATTAACATCAGGGACACCCCTGATGTTAATCGGGTCTTGATTCGCTTGACGCTGCTG | 6.11 z-score | 4.44 z-score | 3.39 z-score | 7.09 z-score | 6.84 z-score
8 | CCGATTAACATCAGGGAACGCCCTGATGTTAATCGGGTCTTGATTCGCTTGACGCTGCTG | 2.68 z-score | 2.74 z-score | 1.21 z-score | 4.32 z-score | 5.25 z-score
9 | CCGATTAACATCAGGGAATGCCATGATGTTAATCGGGTCTTGATTCGCTTGACGCTGCTG | 1.69 z-score | 2.76 z-score | 1.43 z-score | 2.52 z-score | 3.45 z-score
10 | CCGATTAACATCAGGGGAGGAAATGATGTTAATCGGGTCTTGATTCGCTTGACGCTGCTG | 3.45 z-score | 4.2 z-score | 7.38 z-score | 1.91 z-score | 3.51 z-score
11 | CCGATTAACATCAGGGAAACCCATGATGTTAATCGGGTCTTGATTCGCTTGACGCTGCTG | 3.64 z-score | 4.19 z-score | 2.54 z-score | 8.17 z-score | 4.85 z-score
12 | CCGATTAACATCAGGGGAAGGAATGATGTTAATCGGGTCTTGATTCGCTTGACGCTGCTG | 3.87 z-score | 5.34 z-score | 6.35 z-score | 3.59 z-score | 4.05 z-score
13 | CCGATTAACATCAGGCTTTTCCCTGATGTTAATCGGGTCTTGATTCGCTTGACGCTGCTG | 2.62 z-score | 4.54 z-score | 2.51 z-score | 2.3 z-score | 6.49 z-score
14 | CCGATTAACATCAGAATTGCCCCTGATGTTAATCGGGTCTTGATTCGCTTGACGCTGCTG | 2.58 z-score | 3.54 z-score | 1.95 z-score | 1.75 z-score | 3.86 z-score
15 | CCGATTAACATCATAATTCCCAATGATGTTAATCGGGTCTTGATTCGCTTGACGCTGCTG | 1.92 z-score | 3.54 z-score | 2.94 z-score | 2.22 z-score | 2.84 z-score
16 | CCGATTAACATCAGAAATCCCGATGATGTTAATCGGGTCTTGATTCGCTTGACGCTGCTG | 3.14 z-score | 2.98 z-score |  | 3.98 z-score | 2.24 z-score

Row | Sequence | binding signal (GST-Ap-NF-kB RHD) | binding signal [1] | binding signal (GST-Co-NF-kB) | binding signal (GST-Dm-Relish) | binding signal (GST-Aq-NF-kB)
17 | CCGATTAACATCAGGGATTCCACTGATGTTAATCGGGTCTTGATTCGCTTGACGCTGCTG | 2.72 z-score | 1.75 z-score |  | 6.88 z-score | 4.11 z-score
18 | CCGATTAACATCAACAAAGTCCCTGATGTTAATCGGGTCTTGATTCGCTTGACGCTGCTG | 4.89 z-score | 5.37 z-score |  | 5.26 z-score | 4.25 z-score
19 | CCGATTAACATCAGGGCAAACCCTGATGTTAATCGGGTCTTGATTCGCTTGACGCTGCTG | 1.34 z-score | 1.88 z-score |  | 1.14 z-score | 4.6 z-score
20 | CCGATTAACATCAAAAAAGACCCTGATGTTAATCGGGTCTTGATTCGCTTGACGCTGCTG | 2.93 z-score | 5.44 z-score |  | 6.91 z-score | 6.04 z-score
21 | CCGATTAACATCACGGCAATCCCTGATGTTAATCGGGTCTTGATTCGCTTGACGCTGCTG | 1.5 z-score | 1.21 z-score |  | 2.64 z-score | 2.66 z-score
22 | CCGATTAACATCAGGATATACCCTGATGTTAATCGGGTCTTGATTCGCTTGACGCTGCTG | 2.02 z-score | 2.26 z-score |  | 2.67 z-score | 4.83 z-score
23 | CCGATTAACATCACGGGTTTTTCTGATGTTAATCGGGTCTTGATTCGCTTGACGCTGCTG | 3.7 z-score | 3.76 z-score |  | 5.07 z-score | 4.7 z-score
24 | CCGATTAACATCAGGAAGGCCCCTGATGTTAATCGGGTCTTGATTCGCTTGACGCTGCTG | 2.9 z-score | 2.69 z-score |  | 4.9 z-score | 5.3 z-score
25 | CCGATTAACATCACGGACTTCCCTGATGTTAATCGGGTCTTGATTCGCTTGACGCTGCTG | 2.56 z-score | 2.62 z-score |  | 7.44 z-score | 5.45 z-score
26 | CCGATTAACATCAGGTAATCCCATGATGTTAATCGGGTCTTGATTCGCTTGACGCTGCTG | 2.95 z-score | 1.6 z-score |  | 6.13 z-score | 3.49 z-score
27 | CCGATTAACATCAGGGATCTACCTGATGTTAATCGGGTCTTGATTCGCTTGACGCTGCTG | 3.06 z-score | 2.58 z-score |  | 7.65 z-score | 4.74 z-score
28 | CCGATTAACATCAGGAGATACCCTGATGTTAATCGGGTCTTGATTCGCTTGACGCTGCTG | 3.04 z-score | 3.44 z-score |  | 3.18 z-score | 6.4 z-score
29 | CCGATTAACATCAGGGACCTCCCTGATGTTAATCGGGTCTTGATTCGCTTGACGCTGCTG | 5.47 z-score | 4.78 z-score |  | 6.16 z-score | 7.04 z-score
30 | CCGATTAACATCAGGAATCCCACTGATGTTAATCGGGTCTTGATTCGCTTGACGCTGCTG | 1.73 z-score | 1.37 z-score |  | 8.1 z-score | 1.75 z-score
31 | CCGATTAACATCAAGAAATTACCTGATGTTAATCGGGTCTTGATTCGCTTGACGCTGCTG | 1.26 z-score | 2.74 z-score |  | 3.19 z-score | 2.27 z-score
